FBW7 act – activators of human E3 ligase FBW7. AlphaScreen FBW7–phospho-cyclin E peptide binding, activator screen. normalized activity (activation), % at 26.1 µM. 650,000 tested, 0.13% active. AID 1259310; in the data active means normalized activity above about 1.9%;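 further: purified mutant Fbw7 with reduced substrate affinity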
GPR151 ag – human GPR151 activation. Q8TDV0. PathHunter beta-arrestin GPR151 cells, luminescence. activation, % at 11.2 µM. 650,000 tested, 1% active. AID 1508602; in the data active means activation above about 4.9%
Target sequence (Q8TDV0 whole entry, looked up): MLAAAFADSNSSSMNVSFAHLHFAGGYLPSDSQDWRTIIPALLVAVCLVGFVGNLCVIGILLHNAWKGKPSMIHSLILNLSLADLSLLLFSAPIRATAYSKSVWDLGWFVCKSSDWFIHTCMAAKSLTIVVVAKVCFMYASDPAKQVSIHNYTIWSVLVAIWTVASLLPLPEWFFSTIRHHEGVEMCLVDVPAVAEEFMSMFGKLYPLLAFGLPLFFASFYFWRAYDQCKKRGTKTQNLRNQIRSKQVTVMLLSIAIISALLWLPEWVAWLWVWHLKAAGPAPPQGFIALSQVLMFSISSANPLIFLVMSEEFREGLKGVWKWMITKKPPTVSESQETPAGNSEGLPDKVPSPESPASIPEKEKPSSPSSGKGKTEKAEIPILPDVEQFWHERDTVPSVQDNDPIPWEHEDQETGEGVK
TEAD-YAP inh – TEAD-YAP interaction inhibition; 640,000 tested, 1.4% active; HEK-TIYL cells, TEAD-Gal4/YAP UAS-luciferase luminescence; inhibition, % at 9.12 µM; AID 1259422; in the data active means inhibition above about 32%
MITF primary – blocks human microphthalmia-associated transcription factor; AlphaScreen MITF homodimerization, bead proximity signal; O75030; 650,000 tested, 0.91% active; inhibition, % at 2.6 µM; in the data active means inhibition above about 50%
Of the large screens only hits and unclear results are named; the others gave an inactive call; ! = repeats disagree. Hits are enriched below; roughly 3.4% of the tested compounds scored in any of these assays.

CCCCC(=O)Nc1cc(OC)c(OC)cc1C(=O)O	FBW7 act 2.2
CN(c1ccccc1)c1ccc(C2NN=C(c3ccccc3)S2)cc1 (centres undefined)	FBW7 act 2.1
NC(=O)c1ccc(-c2nc(Nc3ccc(Oc4ccccc4)cc3)c3ncn(-c4ccsc4)c3n2)cc1	none
Cc1ccc2c(c1)c(=O)c1ccccc1n2CCCC(=O)Nc1ccc(Br)cc1C	none
Cc1ccc(C)c(Nc2nc(NCCN(C)C)nc3nccnc23)c1	FBW7 act 2.1
CNC(=O)CN(C1CCCCC1)S(=O)(=O)c1ccc(Br)cc1	none
CC(=O)c1cc(C(=O)NCC2Cc3cccc(-c4cncnc4)c3O2)cs1 (centres undefined)	none
Cc1cc2nc(N3CCCN(Cc4ccc(CO)o4)CC3)nc(C)c2cc1C	none
CC(C)C(=O)Nc1ccc2nn(-c3ccccc3)nc2c1	TEAD-YAP inh 46
CC(C)Nc1ncnc2c1cnn2-c1ccc(Cl)cc1	TEAD-YAP inh 56
CCN(CC)C(=O)C1CCCN(c2nc(Nc3ccc(NC(C)=O)cc3)c3ncn(Cc4ccc(C(F)(F)F)cc4)c3n2)C1 (centres undefined)	none
Cc1cccc(-c2noc(CCCC(N)=O)n2)c1	none
c1ccc2[nH]c(CNc3nc(Nc4ccncc4)nc4c3ncn4C3CCCCC3)nc2c1	TEAD-YAP inh 64
O=C(CN1C(=O)CCSc2ccccc21)N1CCc2ccccc2C1	none
CC1CCCN(C2=NC(=O)/C(=C\c3ccc(N(C)C)cc3)S2)C1 (centres undefined)	TEAD-YAP inh 59
Cc1cccc(OCC(=O)N(CCn2cccn2)c2nc3c(F)cccc3s2)c1	TEAD-YAP inh 43
Cn1cccc1Cc1nnc(SCC(N)=O)n1Cc1ccccc1	none
CCC(C)C1N=C2c3ccccc3N=C(SCC(=O)c3ccc(Br)cc3)N2C1=O (centres undefined)	none
CCOc1ccc(/C=C(/C#N)C(=O)Nc2ccc(O)cc2)cc1OC	none
Cc1ccc2c(c1)-c1c(ssc1=S)C(C)(C)N2C(=O)c1ccncc1	TEAD-YAP inh 55
O=C(N/N=C/c1ccc(F)cc1)c1cc2sccc2[nH]1	TEAD-YAP inh 48.9
NC(=O)c1ccc(-c2nc(Nc3ccccc3)c3ncn(-c4ccsc4)c3n2)cc1	TEAD-YAP inh 50
Cc1ccc(CN2CCN(Cc3cccc(O)c3)CC2CCO)cc1 (centres undefined)	none
O=C(Cn1c(C(F)(F)F)nc2ccccc21)NNC(=O)c1cc(-c2ccccc2)n[nH]1	none
CN1C/C(=C/c2cccnc2)C(=O)/C(=C/c2cccnc2)C1	TEAD-YAP inh 74
Cc1cnc(Nc2ccc(N3CCOCC3)cc2)nc1Nc1ccccc1C(N)=O	TEAD-YAP inh 93.0
Cc1cc2c(cc(C(=O)NCCc3ccccc3)n2C)s1	TEAD-YAP inh 58
O=C(Nc1ccc(S(=O)(=O)C(F)F)cc1)c1cc(F)c(F)c(F)c1F	TEAD-YAP inh 37
COc1ccc(-c2nnc3ccc(SCC(=O)NCCc4ccccc4)nn23)cc1	none
CCOc1ccc(-n2c(-c3ccccc3)csc2=NC(C)=O)cc1	none
CCOc1cc2c(c([N+](=O)[O-])c1)NC(C(=O)O)C1CC=CC21 (centres undefined)	MITF primary 73
CCC1=NN(C(=O)c2cccc(C)c2O)C(O)(c2ccncc2)C1 (centres undefined)	none
C=CCNCCOCCOc1ccc(C(C)(C)C)cc1C	none
COc1ccc(CCNC(=O)c2cccc(Nc3ccncc3)n2)cc1	none
c1cncc(-c2ncc(-c3nc4ccccc4o3)c(-c3ccncc3)n2)c1	none
O=C1C(N2CCCCC2)=C(N2CCCCC2)C(=O)c2ccccc21	none
O=C(N/N=C/c1cccc(O)c1O)c1ccccn1	MITF primary 81.4
O=C(Nc1ccc(O)cc1)c1ccc2ccccc2c1	TEAD-YAP inh 46.6
Cc1ccc(Nc2nc(-c3cccnc3)cs2)c(C)c1	TEAD-YAP inh 48.6
Cc1ccc(N2C(=O)SC(Nc3ccccc3)C2=O)cc1 (centres undefined)	none
Cc1ccc(OC2=CC(=O)c3c(OC(=O)c4ccccc4)c4ccccc4c4onc2c34)cc1	none
CC(=O)NC(c1ccc(C)cc1)c1cc([N+](=O)[O-])c2cccnc2c1O (centres undefined)	none
O=C(Nc1cccc(-c2nc3ccc(NC(=O)c4cccnc4)cc3o2)c1)c1cccnc1	TEAD-YAP inh 41
Cc1ccc(C(=O)Nc2ncc(C)s2)c(C)c1	TEAD-YAP inh 80
Cc1ccc(-c2csc3ncc(C(=O)NC(C)(C)CO)c(=O)n23)cc1	none
COc1ccc(C(=O)N2CCN(Cc3cc(OC)c(O)c(OC)c3)CC2)cc1OC	none
CC1=C(C#N)C(=O)NC(=O)/C1=C\c1ccc(-c2ccc(C(=O)O)c(Cl)c2)o1	MITF primary 58
CCOC(=O)c1c(NC(=O)/C=C/C(N)=O)sc2c1CCCC2	TEAD-YAP inh 43
CC(C)N(CCNc1nc(Nc2ccc3ncccc3c2)nc2c1ncn2-c1ccsc1)C(C)C	TEAD-YAP inh 44
CC(=O)c1cccc(N(CC(=O)NCc2ccc(Cl)cc2Cl)S(C)(=O)=O)c1	none
CCC(=O)Nc1cc(C2CC2)nn1-c1nc(-c2ccccc2)cc(=O)[nH]1	FBW7 act 2.2
CCOC(=O)c1c(C)sc2c3c([nH]c12)CCCC3	TEAD-YAP inh 62
COc1ccc(/C=N/Nc2nnc(C)c(=O)[nH]2)cc1	none
COc1cccc(C2Nc3ccc(C(=O)O)cc3C3C=CCC32)c1 (centres undefined)	MITF primary 65
CN(C)/C=C/C=C/C(=O)c1ccccc1N(C)C	none
O=C(CSCc1ccccc1)NCc1ccc2c(c1)OCO2	none
O=C(CN(c1ccc(Cl)c(C(F)(F)F)c1)S(=O)(=O)c1ccccc1)NCc1ccccn1	none
CC(C)(C)C(=O)Nc1ccc(C(=O)/C=C/c2ccco2)cc1	TEAD-YAP inh 37
CC(=O)c1cccc(-c2nc(C(=O)NCCCN3CCCC3=O)cs2)c1	none
O=C(CSc1nc2c(c(=O)n1-c1ccc(Cl)cc1)SCC2)NCCc1ccccc1	none
COC(=O)c1ccc(/C=N/NC(=O)C(=O)Nc2cccc(C)c2C)cc1	none
COc1cccc(CNC(=O)Nc2ccc(-c3cn[nH]c3)cc2N(C)CCO)c1	TEAD-YAP inh 54
COc1cccc(NC(=O)CN2CCC(NC(=O)c3cccc(OC)c3)CC2)c1	none
CCCCn1c(=O)c2c(nc3n(Cc4ccc(OC)cc4)c(C)cn23)n(C)c1=O	none
COc1cc(C(C)=O)ccc1OCC(=O)Nc1nccs1	TEAD-YAP inh 56.0
CCN(CC(=O)Nc1ccc(F)cc1Cl)CC(=O)NC(C)C	none
CSc1cnn(-c2ccccc2)c(=O)c1SC	FBW7 act 1.9

High-throughput results (PubChem)
